Laboratory results reported in PubChem BioAssay (NCATS).
Records with an inconclusive call do not appear. Active and inactive are the calls of the source. The call rests on the fitted dose curve; in most records, active means well fitted cell-killing curve with a large enough effect; inconclusive means small, poorly fitted or top-dose-only effect, or effect the other way; inactive means flat fitted curve, though single readings scatter.

These compounds were tested on Tov112D (assay: Primary qHTS to identify gynecologic anti-cancer compounds using libraries of approved drugs and bioactive compounds (AID 1345084; further: nearly all actives have a fitted effect of over 55% in size)). Settings: Gynecologic cancer cell panel viability, ATPlite luminescence, 48 h; series mostly up to 57.5 µM; activity change, negative = cytotoxicity: at the top concentration.
In short: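 In this quantitative HTS, cell killing is estimated from loss of ATP-dependent luciferase light. Cells see five compound concentrations over a 48 h exposure.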
On the % scale 0 is the no-effect control and ±100 the full control effect; potency means the concentration at half of the fitted maximal effect.

SMILES | activity change, negative = cytotoxicity | Potency
C/C=C(/C)C1C=CC2CC(C)CC(C)C2C1/C(O)=C1\C(=O)NC(CC(C)(O)C(=O)O)C1=O (centres undefined) | 4.39% [at 25.3 µM] (inactive) | 
CS[C@]1(CO)C(=O)N2[C@H]3C(=CC=C[C@@H]3O)C[C@@]2(SC)C(=O)N1C | 14.7% [at 38.5 µM] (inactive) | 
COc1ccc2c3c4n(c2c1)[C@@H](C=C(C)C)OOC(C)(C)C[C@@H]4N1C(=O)[C@@H]2CCCN2C(=O)[C@]1(O)[C@H]3OCC=C(C)C | -5.09% [at 25.3 µM] (inactive) | 
CC1=CC2/C=C(\C)CCCC(O)/C=C/C(=O)OC23C(=O)NC(CC(C)C)C3C1C (centres undefined) | 7.26% [at 38.5 µM] (inactive) | 
C=CC(C)(C)c1[nH]c2c(CC=C(C)C)cc(CC=C(C)C)cc2c1C[C@@H]1NC(=O)[C@H](C)NC1=O | -1.45% (inactive) | 
COc1cc(O)c2c(c1)/C=C/C[C@@H](O)[C@@H](O)C(=O)CCC[C@H](C)OC2=O | 3.16% [at 38.5 µM] (inactive) | 
CC(=O)O[C@H]1CC[C@H]2[C@@H]3CC[C@H]4CC(=O)C=C(C)[C@]4(C)[C@H]3CC[C@]12C | 9.59% (inactive) | 
COc1cc(N2CCN(C)CC2)ccc1N | 0.0337% (inactive) | 
COCC(C(=O)OC1CC2CCC(C1)N2C)c1ccccc1 (centres undefined) | 5.75% (inactive) | 
N#CC(O[C@@H]1O[C@H](CO)[C@@H](O)[C@H](O)[C@H]1O)c1ccccc1 (some centres undefined) | 2.07% (inactive) | 
CC[C@H]1C2CC3[C@@H]4N(C)c5ccccc5[C@]45C[C@@H]([C@H]2[C@H]5O)N3[C@H]1O | 4.2% [at 38.5 µM] (inactive) | 
NC(=O)c1ncn2c1CN=C(c1ccccc1Br)c1cc(F)ccc1-2 | 2.21% (inactive) | 
Cc1c(N2C(=O)[C@@H]3[C@H](O)CCN3C2=O)ccc(C#N)c1Cl | 9.23% (inactive) | 
CC(=O)O[C@@H]1[C@H]2CC[C@H]3[C@@](C)(O)[C@@H]4C[C@H](O)C(C)(C)[C@@]4(O)[C@H](O)C[C@@]13C[C@@]2(C)O | -0.37% [at 25.3 µM] (inactive) | 
CC(=O)N1N=C(c2ccc(N)cc2)c2cc3c(cc2C[C@H]1C)OCO3 | 1.45% (inactive) | 
COC(=O)[C@]12CCCC(C)(C)C1CCc1cc(C(C)C)c(O)c(O)c12 (some centres undefined) | 11.9% [at 38.5 µM] (inactive) | 
COc1ccc(CN(C(=O)[C@@H](N)Cc2c(C)cc(C(N)=O)cc2C)[C@@H](C)c2ncc(-c3ccccc3)[nH]2)cc1C(=O)O | -1.02% (inactive) | 
C=CC/C=C\C/C=C\CCCCCCCc1cc(O)cc(O)c1 | 0.454% [at 38.5 µM] (inactive) | 
CN1C2CCC1CC(OC(=O)N1Cc3ccccc3NC1=O)C2 (centres undefined) | 18.3% (inactive) | 
COC(=O)CC1CC2(C(=O)c3c(O)cccc3C2(O)C(=O)OC)C(C)O1 (centres undefined) | 1.8% [at 38.5 µM] (inactive) | 

SMILES | activity change, negative = cytotoxicity | Potency
c1cncc(OC[C@@H]2CCN2)c1 | 1.51% (inactive) | 
Cc1c(Cl)c(OCC(=O)N2CCN(C)CC2)nc2sc(C(=O)NC3CC3)c(N)c12 | 8.83% (inactive) | 
CN1CCc2cc3c(cc2C1C1OC(=O)c2c1ccc1c2OCO1)OCO3 (centres undefined) | -3.26% [at 38.5 µM] (inactive) | 
C#CCO[C@H]1CN2CCC1CC2 | 2.6% (inactive) | 
CC1CCCC(O)CC(=O)Cc2cc(O)cc(O)c2C(=O)O1 (centres undefined) | -1.45% [at 38.5 µM] (inactive) | 
COc1ccsc1CNCC[C@@]1(c2ccccn2)CCOC2(CCCC2)C1 | -5.07% (inactive) | 
C1=C(c2cnc[nH]2)c2ccsc2CC1 | -5.93% (inactive) | 
CC1=CC2(O)/C=C/C(C)(O)C(O)C(O)/C=C/C(=O)OC23C(=O)NC(CC(C)C)C3C1C (centres undefined) | -0.829% [at 25.3 µM] (inactive) | 
C/C=C1/CN2CC[C@]34C(=Nc5ccc(OC)cc53)C2C[C@@H]1C4(CO)C(=O)OC (some centres undefined) | -19.2% [at 38.5 µM] (inactive) | 
Cc1cccc(NC(=O)N[C@H]2CN(C)c3ccccc3C(c3ccccc3)=N2)c1 | 0.863% (inactive) | 
Oc1ccc2c3c1O[C@H]1c4[nH]c5c(N=C=S)cccc5c4C[C@@]4(O)[C@@H](C2)N(CC2CC2)CC[C@]314 | 5.13% (inactive) | 
CO[C@@H]1[C@H](O)[C@@H](O[C@@H]2C[C@H]3CC[C@@H]4C(CC[C@]5(C)[C@@H](C6=CC(=O)OC6)CC[C@]45O)[C@@]3(C)[C@H](O)C2)O[C@H](C)[C@@H]1O (some centres undefined) |  | 89.1 nM (active)
C[C@@H]1CCC/C=C/[C@H]2C[C@@H](O)C[C@@H]2[C@@H](O)/C=C/C(=O)O1 |  | 1000 nM (active)
C[C@]12CCC(=O)C=C1CC[C@@H]1[C@@H]2[C@@H](O)C[C@]2(C)C(=O)CC[C@@H]12 | 2.68% (inactive) | 
CCC(C)(O)C1(C(=O)O)COC(=O)C1 (centres undefined) | 14.7% (inactive) | 
COC(=O)C1=COC(C)C2CN3CCC4(C(=O)Nc5ccccc54)C3CC12 (centres undefined) | -4% [at 38.5 µM] (inactive) | 
CC1(C)C(=O)N(c2ccc(C#N)c(C(F)(F)F)c2)C(=O)N1CCCCO | 2.8% (inactive) | 
O=C1N[C@@H](Cc2ccccc2)CN2CCCC[C@@H]12 | -4.91% (inactive) | 
CN1C(=O)CN=C(c2ccccc2Cl)c2cc(Cl)ccc21 | 7.64% (inactive) | 
